Laboratory results as given in PubChem BioAssay AID602198 (NMMLSC, 2012).
Entries with a potency or affinity are not part of this list. Calls of active or inactive are those of the source. The rule behind the calls is not given here.

Assay: yeast V-ATPase proton pumping modulator potency, dose response, S. cerevisiae, pHLuorin, cherry pick 2 (AID 602198)
Conditions: pHLuorin vacuolar pH fluorescence; series mostly up to 33.1 µM

outcome, inactive:
CC1=NOC(=O)/C1=C\c1ccccc1, Cc1ccc2oc(C(=O)N(C)Cc3ccc(C)o3)c(C)c2c1, O=C1Oc2ccccc2C(=O)/C1=C/c1ccccc1O, CC1(C)CC(=O)C(C(C2=C(O)CC(C)(C)CC2=O)c2cccs2)C(=O)C1 (centres undefined), O=[N+]([O-])c1ccc2c(c1)-c1ccccc1C2=NO, O=C(c1ccc([N+](=O)[O-])o1)N1CCN(c2nc3c(Cl)cccc3s2)CC1, O=C(NC1CCCCC1)c1c(O)nc2sccn2c1=O, O=C(O)c1ccc(/C=N/N2CCN(C3c4ccccc4-c4ccccc43)CC2)cc1, COc1ccc2nc(N3CCN(C(=O)c4ccc([N+](=O)[O-])o4)CC3)sc2c1
